Screening data: PubChem BioAssay, National Center for Advancing Translational Sciences (NCATS)
ELG1 repair inh – ELG1-dependent DNA repair inhibition; HEK293T ELG1-luciferase reporter, luminescence, 16 h; DNA damage induced by 5-fluorouridine; Potency, µM (highest dose often 46.1 µM), without a hit: top-dose activity change, negative = inhibition, actives largely listed as inhibitors; 330,000 compounds, 2.3% hits; further: on the % scale 0 is the no-effect control and ±100 the full control effect; nearly all actives have a fitted effect of over 55% in size
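DMSO vehicle served as the neutral condition. Each well held 2,000 cells given 5-fluorouridine plus compound; after 16 hr at 37 °C/5% CO2, ONE-Glo was added and luciferase measured 30 min later.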
NPC1 prom act – activates the NPC1 promoter | Huh7 NPC1 promoter luciferase reporter, 24 h | Potency, µM (doses to about 9.22 µM), inactives show top-dose activation, actives largely listed as activators | 320,000 compounds, 2.4% hits | AID 485313; further: % of control where 0% means no effect; nearly all actives have a fitted effect of over 60% in size
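Luminescence from an NPC1 promoter-driven luciferase reporter in stably transfected Huh7 cells was measured after 24 h compound treatment at 37 °C, followed by 10 min ambient incubation with luciferase detection reagent.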
ELG1 genotoxic – induces genotoxicity in HEK293T cells with luciferase-tagged ELG1; HEK293T ELG1-luciferase reporter, luminescence, 16 h; Potency, µM (series often up to 46 µM), inactives show top-dose activity change, positive = activation, most hits filed as activators; 330,000 compounds, 1.3% hits; further: % of control where 0% means no effect; nearly all actives have a fitted effect of over 60% in size
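Reporter readout depends on ELG1 protein level, which increases with genetic stress. After 16 hr compound exposure at 37 °C, luciferase activity was quantified using ONE-Glo.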
SMN2 splice up – SMN2 splice variant enhancement; HEK293 SMN2-luciferase splicing reporter, luminescence, 30-36 h; Potency, µM (highest dose often 46.1 µM), without a hit: at the top dose activity change, positive = activation, most hits filed as activators; 210,000 compounds, 2.8% hits; AID 1458; further: % of control where 0% means no effect; nearly all actives have a fitted effect of over 55% in size
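HEK293 cells carry an SMN2 minigene-luciferase reporter in which exon 7 inclusion puts luciferase in frame. Cells were seeded at 2000 cells/well, attached for 10-12 hours, then exposed to compounds for 30-36 hours at 37C before ONE-Glo luminescence.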
FLuc counter – counter-screen for miR-21 project: firefly luciferase inhibitors or activators | P08659 | purified FLuc, Km substrates, luminescence inhibition | Potency, µM (top dose mostly 57.5 µM), for the others: top-dose activity change, negative = inhibition, usual class: inhibitors | 360,000 compounds, 6.9% hits | AID 588342;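 further: plate controls were vehicle for no effect and reference inhibitor for full effect; nearly all actives have a fitted effect of over 55% in size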
Target sequence (P08659 whole entry, looked up): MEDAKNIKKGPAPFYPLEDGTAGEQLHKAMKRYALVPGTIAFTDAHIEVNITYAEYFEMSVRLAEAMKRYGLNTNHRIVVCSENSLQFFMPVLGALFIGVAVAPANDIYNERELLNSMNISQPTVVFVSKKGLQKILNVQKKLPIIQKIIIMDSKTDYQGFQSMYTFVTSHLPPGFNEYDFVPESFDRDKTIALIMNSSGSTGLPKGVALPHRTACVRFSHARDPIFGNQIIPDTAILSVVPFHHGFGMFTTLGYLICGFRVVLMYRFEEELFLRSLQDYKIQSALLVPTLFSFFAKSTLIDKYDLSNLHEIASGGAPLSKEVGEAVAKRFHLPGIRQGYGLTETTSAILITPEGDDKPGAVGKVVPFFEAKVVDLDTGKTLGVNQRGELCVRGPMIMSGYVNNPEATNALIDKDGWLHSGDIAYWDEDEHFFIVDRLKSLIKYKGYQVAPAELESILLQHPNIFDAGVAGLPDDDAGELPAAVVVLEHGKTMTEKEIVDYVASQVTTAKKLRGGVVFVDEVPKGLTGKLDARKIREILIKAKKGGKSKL
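Biochemical qHTS of compounds, final roughly 60 µM downward over six points, against 10 nM purified firefly luciferase using Km concentrations of substrates (10 uM D-luciferin, 10 uM ATP) in Tris acetate pH 7.5 buffer; luminescence output.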
Rab9 promoter act – activators of Rab9 promoter | Huh7 Rab9 promoter-luciferase reporter, luminescence, 24 h | Potency, µM (highest dose often 9.22 µM), without a hit: top-dose activation, negative = inhibition, hits mostly activators | 320,000 compounds, 2.8% hits | AID 485297; further: % of control where 0% means no effect; nearly all actives have a fitted effect of over 60% in size
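Measured in stably transfected Huh7 cells bearing a Rab9 promoter–luciferase construct: 24 h compound treatment at 37 °C, followed by luminescence detection.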
* = called active by the depositor; u = inconclusive; x = not tested or not shown; [ ] = remark or other dose. This is a sample that favours compounds with a hit; in the whole collection about 9.2% have one here. The call rests on the fitted dose curve; in most records, active means well fitted curve in the direction sought with a large enough effect; inconclusive means small, poorly fitted or top-dose-only effect, or another doubt; inactive means no such curve, though single readings can be large; an effect the other way counts as inactive or inconclusive. Potency means the concentration at half of the fitted maximal effect.

SMILES | ELG1 repair inh | NPC1 prom act | ELG1 genotoxic | SMN2 splice up | FLuc counter | Rab9 promoter act
CC1CN(C(=O)COC(=O)c2ccc(F)cc2Cl)CC(C)O1 (stereo not given) | 22.2% | -1.2% | 5.2% | x | -2.3% | -9.4%
CCOc1cc(C(=O)N/N=C/C(Br)=C/c2ccccc2)cc(OCC)c1OCC | -21.4% | -22.4% | 6.2% | -35.5% | -3.0% | -24.6%
Cc1csc(NC(=O)c2ccc[nH]c2=O)n1 | u | 3.98µM* | 16.4µM* | x | 16.9µM* | 3.55µM*
CCOc1c(Cl)cc(/C=C/C(=O)N(CC)CC(=O)Nc2ccc(NC(C)=O)cc2)cc1OC | 14.6µM* | -1.5% | -4.0% | x | -17.4% | -3.7%
COCCn1c(SCC(=O)/C=C2\N(C)c3ccccc3C2(C)C)nnc1-c1ccncc1 | 20.6µM* | -1.2% | -16.9% | -48.1% | -2.1% | -10.7%
COc1nc(C)nc2c1sc1nc3c(cc12)COC(C)(C)C3 | u | 2.51µM* | 8.2µM* | 14.1µM* | 13.5µM* | 2µM*
Cc1ccc(N2CCN(c3cc(C)nc4c(-c5ccc(Cl)cc5)c(C)nn34)CC2C)cc1 (stereo not given) | x | x | x | x | -2.8% | x
C/C(=N\Nc1ccc(C(=O)O)cc1)c1ccc(-n2ccnc2)cc1 | u | 2.51µM* | u | 20µM* | 12µM* | 3.98µM*
c1ccc(CCNc2nc(-c3cccnc3)cs2)cc1 | u | u | u | u | 15.1µM* | u
COc1ccc(Nc2nnc(SCC(=O)/C=C3/N(C)c4ccccc4C3(C)C)s2)cc1 | 25.9µM* | -13.0% | -16.4% | -66.0% | u | -21.7%
O=C(COc1ccc(Cl)cc1)Nc1ccc(NC(=O)c2ccco2)cc1 | u | 16.1% | u | x | 1.0% | 12.7%
CCC(=O)Nc1cccc(NC(=S)NC(=O)c2cc3ccccc3o2)c1 | u | 1.12µM* | 23.1µM* | 2.82µM* | 0.601µM* | 1.12µM*
CN1C(=O)C(C)(C)c2cc(S(=O)(=O)N3CCCC(C(=O)NCc4ccc(Cl)cc4)C3)ccc21 (stereo not given) | 14.6µM* | 0.4% | -5.7% | x | -1.9% | -3.7%
Cc1ccc(CNC(=O)CC(C)S(=O)(=O)c2ccc3c(c2)NC(=O)CS3)o1 (stereo not given) | -3.8% | -2.2% | -1.5% | x | -1.0% | 4.7%
COc1cccc(CNC(=O)C(=O)NCC(c2ccco2)S(=O)(=O)c2ccccc2)c1 (stereo not given) | x | x | x | x | -11.0% | x
C[C@]12c3[nH]c4ccc(Cl)cc4c3CCN1C(=O)[C@@H](CC(=O)NCc1cccc(C(F)(F)F)c1)C[C@@H]2C(=O)N1CCOCC1 | 23.1µM* | x | -10.1% | x | x | x
Cc1cccc(NC2=C(NCCO)C(=O)c3ccccc3C2=O)c1 | 13.3% | 12.0% | -0.7% | -19.3% | -19.1% | 10.6%
O=C(N/N=C/c1ccccn1)c1ccc(Br)o1 | -7.6% | -3.6% | 4.5% | -12.4% | -21.6% | 0.5%
N#Cc1ccc(-c2nc3ccccc3c(=O)n2O)cc1 | u | 1.4% | -13.5% | x | -0.3% | 3.3%
COc1ccc(-n2nc(C)cc2N)cc1 | u | -0.3% | 0.5% | x | -3.5% | -1.4%
COCCOC(=O)c1c(C)nc(SCC(=O)Nc2ccc(OC)cc2)c(C#N)c1-c1ccco1 | 23.1µM* | -0.8% | -1.2% | -8.8% | -1.8% | -3.2%
Cc1c(C)n(CCc2ccccc2)c2ncnc(NCCO)c12 | u | 3.55µM* | u | x | 16.9µM* | 1.78µM*
Cc1csc(N(C(=O)c2cccc(S(=O)(=O)N3CCCC3)c2)c2ccccc2)n1 | 20.6µM* | 2.7% | -16.4% | -20.0% | -3.2% | 1.0%
CCCc1cc(=O)[nH]c(SCc2cc(C(=O)OC)c(C)o2)n1 | 8.6% | 1.1% | 2.3% | -3.4% | -1.4% | -2.0%
COc1ccc(N/C=C2/CCCCC2=O)cc1 | u | u | 2.8% | 42.0% | 15.1µM* | u
SMILES | ELG1 repair inh | NPC1 prom act | ELG1 genotoxic | SMN2 splice up | FLuc counter | Rab9 promoter act
COc1ccc(-c2csc(-c3nc(-c4ccc(Br)s4)cs3)n2)cc1F | x | x | x | -1.7% | -4.8% | x
Fc1ccccc1/C=N/Nc1nn[nH]n1 | 2.9% | -2.6% | 4.9% | -15.9% | 0.5% | 13.6%
O=C(N/N=C/c1ccc([N+](=O)[O-])cc1)c1cc2ccccc2o1 | u | -5.2% | 16.1% | x | -0.8% | -5.1%
CCOC(=O)c1c(S(=O)(=O)N2CCCC(C(=O)N3CCN(c4cc(C)ccc4C)CC3)C2)c(C)n(C)c1C (stereo not given) | x | x | x | x | 0.4% | x
O=C(Nc1ccc2c(c1)OCCO2)c1cccc(Cl)c1Cl | u | 3.55µM* | 2.59µM* | x | 7.57µM* | 1.58µM*
Cc1ccc(CSCC(=O)N2CCN(c3ccccc3)CC2)cc1 | -2.7% | -1.8% | -0.2% | -25.7% | -1.7% | -2.0%
O=C(Nc1ccccc1N1CCOCC1)c1cc(-c2ccncc2)nc2ccccc12 | 14.6µM* | -2.8% | -11.8% | -6.3% | -2.6% | -6.1%
CCOc1cccc(C=Nc2cc(C)cc(C)c2O)c1O | -24.1% | 3.0% | 3.0% | 14.5% | 26.9µM* | 9.3%
CCc1cccc(NC(=O)c2c(N3CCCC3=O)c3cc(C)ccc3n2C)c1 | x | x | x | x | -11.5% | x
CCCC(=O)Nc1sc2c(c1C(=O)OCC)CC(C)(C)OC2 | 7.3µM* | -4.5% | -0.7% | 2.2% | -0.2% | -2.2%
COCCn1c(SCc2ccc(C(=O)OC)o2)nc2cc(Cl)ccc2c1=O | u | 0.7% | -1.4% | -9.1% | -1.2% | 3.55µM*
CCn1c(SCC(=O)c2cccs2)nnc1-c1ccco1 | u | 17.3% | 17.3% | -0.8% | 21.3µM* | 21.0%
Cc1sc2nc(SCC(=O)Nc3ccccc3F)[nH]c(=O)c2c1C | 16.2% | -5.1% | 16.0% | x | -1.1% | -0.1%
C/C(=C\C(=O)c1ccc(C)o1)Nc1ccc2c(c1)OCO2 | u | 2.82µM* | u | 26.7% | 4.78µM* | 2.24µM*
COc1ccc(S(=O)(=O)N2CCOCC2)cc1NC(=O)CN(C)Cc1c(F)cccc1Cl | 20.6µM* | 0.6% | -11.9% | -29.3% | -3.5% | -1.6%
Cc1ccc(C(=O)CN2C(=O)NC3(CCCCCC3)C2=O)c(C)c1 | u | 3.98µM* | 16.4µM* | x | u | u
COC(=O)[C@H](CCSC)NC(=O)c1cccnc1SC | -0.1% | -0.3% | -3.4% | x | -2.4% | -3.5%
Cc1ccn2c(Nc3ccc4c(c3)OCO4)c(-c3ccc(Cl)cc3)nc2c1 | x | x | x | -5.2% | -2.3% | x
Cc1nn(-c2ccccc2)c2sc(-c3nnc(SCC(=O)O)o3)cc12 | -10.3% | 1.8% | 15.3% | -16.7% | u | u
CC1CN(C2=NC(=O)/C(=C3/C(=O)N(Cc4ccc(F)cc4)c4ccccc43)S2)CC(C)O1 (stereo not given) | 11.6µM* | -4.2% | -2.5% | x | u | 2.4%
